Bioassay records (PubChem)
IL-1B inflam inh: blocks inflammasome-driven IL-1 beta release; THP-1 LPS/ATP IL-1B secretion, AlphaLISA, 16 h; hits give low values; activity change, % at 57.5 µM; actives 4.7% (n = 360,000); in the data active = activity change below about -50%; inconclusive = mostly about -30% to -49%
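THP-1 cells pretreated 1 hr with compounds (up to 57.5 uM final), then stimulated with LPS (250 ng/mL final) plus ATP (1.25 mM final); secreted IL-1B measured by AlphaLISA after 16 hr, decreased signal indicating inhibition.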
TDP1 cell CPT: DT40-hTDP1 cell growth loss with CPT | chicken DT40 Tdp1-/-;hTDP1 cells + 20 nM CPT, ATP luminescence, 48 h | Potency, µM (top dose mostly 46.2 µM), for inactives: at the top dose activity change, negative = growth inhibition, usual class: inhibitors | actives 12% (n = 420,000) | AID 686979; note: potency is the fitted concentration of half-maximal effect; nearly all actives have a fitted effect of over 55% in size
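Chicken DT40 Tdp1-/- cells stably complemented with human TDP1 were seeded at 400 cells/well in medium containing 20 nM camptothecin, exposed to pin-transferred compounds, and grown at 37 °C for at least 48 hr. Viability was read as ATP luminescence.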
TDP1 cell noCPT: qHTS for Inhibitors of human tyrosyl-DNA phosphodiesterase 1 (TDP1): qHTS in cells in absence of CPT. Potency, µM (highest dose often 46.2 µM), for the others: at the highest dose activity change, negative = growth inhibition, most hits filed as inhibitors. actives 15% (n = 420,000). AID 686978, 2013. DT40 Tdp1-/- hTDP1 cells, no CPT, ATP luminescence, 48 h; note: potency is the fitted concentration of half-maximal effect; nearly all actives have a fitted effect of over 55% in size
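Compound effects on proliferation are scored in DT40 Tdp1-/-;hTDP1 cells in the absence of CPT. ATP levels (CellTiter-Glo luminescence) are recorded after a ≥48 hr, 37 °C incubation.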
HT1080 IDH1KD tx: HT-1080 IDH1 knockdown cell toxicity (counter line) | HT-1080 IDH1 knockdown viability, ATP luminescence, 48 h | Potency, µM (highest dose often 46.1 µM), for the others: top-dose activity, negative = toxicity, usual class: cytotoxic | actives 2% (n = 360,000) | AID 686971;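 note: potency is the fitted concentration of half-maximal effect; 0% = DMSO wells and -100% = cell-free medium wells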
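HT-1080-IDH1KD cells (IDH1 knocked down), 750/well in RPMI with 5% FBS, treated with compound 48 h at 37 degrees C. Viability by CellTiter-Glo luminescence, normalised to DMSO and no-cell wells; concentration-response curves classed.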
HT1080-NT tox: kills 2HG-producing HT-1080-NT fibrosarcoma cells. HT-1080-NT fibrosarcoma viability, CellTiter-Glo ATP luminescence, 48 h. actives 1.6% (n = 360,000). Potency, µM (highest dose often 46.1 µM), for the others: top-dose activity, negative = less viability, actives largely listed as cytotoxic;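 note: NT is the 2HG producing partner of a matched IDH1 knockdown line; potency is the fitted concentration of half-maximal effect; 0% = DMSO-treated cells and -100% = media-only wells without cells; nearly all actives have a fitted effect of over 55% in size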
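750 cells/well, RPMI + 5% FBS; 2 h settle, compound pin-transfer, 48 h at 37 degrees C. CellTiter-Glo 10 min RT, luminescence. Normalized to DMSO and media-only wells.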
Numbers without * were called inactive; i = inactive; ? = inconclusive; nt = not tested or not shown; [ ] = dose if it differs, or a comment. The list is not random: actives were taken first. Their share in the collection is about 19%. Unless noted, calls come from the whole dose curve; as a rule, active = well fitted curve in the direction sought with a large enough effect; inconclusive = small, poorly fitted or top-dose-only effect, or another doubt; inactive = no such curve, though single readings can be large; an effect the other way counts as inactive or inconclusive. Unless noted, % is set by controls: 0 for no effect and ±100 for the full control effect.

SMILES	IL-1B inflam inh	TDP1 cell CPT	TDP1 cell noCPT	HT1080 IDH1KD tx	HT1080-NT tox
CCOC(=O)/C=C/C(=O)Nc1ccccc1C(=O)NC1CCCCC1	-51.1*	?	?	?	-7.9%
Nc1nc(Cl)nc(N(c2ccccc2)c2ccccc2)n1	0.8	-19.8%	-2.7%	-5.4%	-0.5%
Cc1cccc(C(=O)Oc2ccc(/C=N/NC(=O)c3cc(O)cc(O)c3)cc2)c1	i	-19.8%	-19.6%	?	-29.2%
CCOc1ccc(NC2OC(CO)C(O)C(O)C2O)c([N+](=O)[O-])c1 (stereo not given)	16.3	2.5%	-2.9%	13.0%	2.5%
N#Cc1c(NC(=O)CCC(=O)O)sc2c1CCCC2	29.1	0.581µM*	-0.4%	-0.5%	7.3%
O=C(Nc1ccc(F)cc1)c1cc(S(=O)(=O)Nc2ccc(F)cc2)cs1	20.2	?	29.1µM*	-28.1%	?
O=C1NC(=O)/C(=C/c2ccc(-c3cc(C(=O)O)ccc3Cl)o2)S1	-11.1	0.7%	-15.8%	-21.3%	-27.0%
Cc1cccc(NC(=O)c2ccc(C(=O)Nc3cccc(C)c3)nc2)c1	43.1	2.59µM*	16.4µM*	20.6µM*	?
Cc1ccc(NC(=O)CN2C(=O)CCSc3ccc(S(=O)(=O)N4CCCC4)cc32)cc1C	-4.3	?	?	-14.3%	-2.1%
CC(C)n1ncc2c(C(=O)N3CCN(c4ccccc4)CC3)cc(-c3ccccc3)nc21	-9.2	?	?	?	-27.0%
CCn1cc([N+](=O)[O-])c(C(=O)N2N=C(c3ccc(Cl)c(Cl)c3)CC2c2ccccc2O)n1 (stereo not given)	-85.1*	?	?	?	23.1µM*
CCC(C)n1c(NC(=O)c2ccccc2)c(C#N)c2nc3ccccc3nc21 (stereo not given)	-16.6	18.4µM*	13µM*	16.4µM*	18.4µM*
COc1cccc(CNc2nc3cc(-c4ccsc4)sc3c(=O)n2C)c1OC	5.6	?	?	?	?
O=C(c1ccc2c(c1)OCO2)C1CCCN(Cc2c(F)ccc(F)c2F)C1 (stereo not given)	-12.8	-1.4%	-18.1%	2.0%	7.3%
CN(C(=O)CC1C(=O)NCCN1Cc1ccc(F)c(F)c1)C1CCOCC1 (stereo not given)	6.7	0.4%	3.8%	4.8%	0.4%
Cc1nc2cc(C(F)(F)F)ccc2n1CCNc1nc(-c2ccc(F)cc2)cs1	12.1	?	?	-0.5%	8.2%
Cc1ccc(S(=O)(=O)c2c(C)cc(C)nc2N2CCCCC2)cc1	6.9	23.1µM*	18.4µM*	0.8%	-2.8%
CCOC(=O)C1=CN(Cc2ccco2)S(=O)(=O)N(C)C1c1ccc2ccccc2c1 (stereo not given)	?	20.6µM*	?	-1.3%	-8.6%
C=CCN1C(=O)C(CC(=O)O)SC1=Nc1ccc(C)cc1 (stereo not given)	15.2	0.3%	14.4%	11.3%	3.3%
COc1ccc(NC(=O)CC2C(=O)N(C)C(=S)N2CCc2ccc(F)cc2)cc1 (stereo not given)	-64.1*	?	?	?	?
COc1c2c(c(C)c3c1C(=O)OC3)O[C@@]1(C)CC[C@@]3(O)C(C)(C)OC(=O)CC[C@]3(C)[C@H]1C2	7.5	?	?	-3.4%	-0.9%
CC(=O)Nc1ccc(-c2ccnc3c2CC(C)(C(=O)NCc2ccco2)O3)cc1 (stereo not given)	54.8	1.46µM*	1.16µM*	2.59µM*	?
Cc1cc(=O)oc2cc(OCC(=O)NCCN3CCOCC3)c(Cl)cc12	-10.6	-4.9%	-10.5%	15.6%	13.8%
CCC(=O)OC1CC(C)N(C(=O)c2ccccc2)c2ccc(C)cc21 (stereo not given)	-5.7	11.2µM*	14.1µM*	-1.9%	-0.5%
COc1ccc(CN2CCN(Cc3c[nH]c4ccccc34)CC2)cc1	nt	6.51µM*	13µM*	-16.8%	-10.6%
SMILES	IL-1B inflam inh	TDP1 cell CPT	TDP1 cell noCPT	HT1080 IDH1KD tx	HT1080-NT tox
CCC(=O)Nc1cccc(-c2nc3ccccc3o2)c1	0.0	-14.0%	-12.5%	-9.6%	-1.5%
Cc1ccc(NC(=O)Nc2c(Cl)cccc2Cl)cn1	18.8	?	10.3µM*	-9.1%	-8.7%
CC(C)(C)[C@H]1COC(=O)[C@@H](Cc2ccc(F)cc2)CC/C=C/C[C@@H](CC(=O)N[C@@H](CO)Cc2ccccc2)C(=O)N1	-15.0	-108.9%	16.4µM*	1.4%	0.0%
CC(C)NC(=S)N=Nc1c(O)[nH]c2ccc(C(C)C)cc12	0.5	5.8µM*	5.17µM*	0.6%	-7.2%
COc1ccc(CNC(=O)C(=O)NCCC2CCCCN2S(=O)(=O)c2ccccc2)cc1 (stereo not given)	-12.2	?	?	-6.7%	-4.0%
COc1ccc(C(CC(=O)O)NC(=O)COc2cc(C)ccc2C)cc1OC (stereo not given)	-0.2	-0.5%	-4.8%	9.5%	4.2%
Cc1ccc(CN2CCSc3ccc(C(=O)NCc4cccnc4)cc32)cc1	0.0	23.1µM*	?	-5.3%	-14.9%
CCOc1ccccc1N(CC(=O)NC1CCCC1)C(=O)CNC(=O)c1cccs1	-2.1	2.6%	1.6%	10.1%	-0.6%
C[C@H](CO)N1C[C@H](C)[C@@H](CN(C)C(=O)c2ccc(F)cc2)Oc2cc(Br)ccc2S1(=O)=O	17.4	25.9µM*	13µM*	-20.3%	-6.6%
NC(=NCCc1ccccc1)c1cccc([N+](=O)[O-])c1	-21.9	-14.4%	11.4%	-5.2%	-14.7%
COc1ccc(-c2ccc(CN3C(C)C(=O)N(Cc4cn(CCC5OCCCO5)nn4)CCS3(=O)=O)cc2)cc1 (stereo not given)	13.9	16.4µM*	18.4µM*	-3.2%	-1.4%
Clc1cccc(Cl)c1CSc1nnc(CN2CCOCC2)n1-c1ccccc1	-1.2	16.4µM*	?	-7.6%	-8.8%
Cc1cc(C(=O)CSc2n[nH]c(N)n2)c(C)n1-c1ccc2c(c1)OCO2	-10.8	?	23.1µM*	-12.2%	-3.4%
O=C(CCS(=O)(=O)Cc1ccccc1)Nc1nc2c(s1)CCCC2	58.0	?	25.9µM*	8.91µM*	?
CCOC(=O)c1ccc(NC(=S)NCCc2ccc(F)cc2)cc1	156.9	?	?	?	?
CC1(C)OC(=O)C2=C(C[C@@H](C3CCCCC3)O[C@H]2c2ccc(Cl)cc2)O1	11.3	?	?	-22.7%	-17.6%
CCN1CCc2nc3sc(C(=O)N4CCc5ccccc5C4)c(N)c3cc2C1	-73.1*	?	?	-7.9%	?
CCCOC(=O)C(C)n1cnc2scc(-c3ccc(C)cc3)c2c1=O (stereo not given)	-7.9	?	-0.1%	-8.2%	-12.3%
Cc1nn(Cc2ccc(F)cc2)c2sc(C(=O)Nc3ccccc3N3CCOCC3)cc12	-16.5	?	?	10.7%	1.4%
